HPGD block = blocks human HPGD enzyme activity | Potency, µM, usual class: inhibitors | purified HPGD, NADH fluorescence kinetic, PGE2 substrate | AID 894 | 150,000 compounds, 4.3% hits | P15428
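20 nM HPGD preincubated 15 min at room temperature with compound in 50 mM Tris-HCl pH 8, 0.01% Tween 20. Started with 1 mM NAD+ and 30 uM prostaglandin E2; NADH fluorescence (360/450 nm) read 5 times over 30-s intervals, last minus first.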
ALDH1A1 inh = inhibitors of human aldehyde dehydrogenase 1A1; P00352; Purified ALDH1A1, NADH fluorescence, propionaldehyde substrate; Potency, µM (doses to about 75.3 µM), usual class: inhibitors; 220,000 compounds, 7.3% hits
Target sequence (P00352 whole entry, looked up): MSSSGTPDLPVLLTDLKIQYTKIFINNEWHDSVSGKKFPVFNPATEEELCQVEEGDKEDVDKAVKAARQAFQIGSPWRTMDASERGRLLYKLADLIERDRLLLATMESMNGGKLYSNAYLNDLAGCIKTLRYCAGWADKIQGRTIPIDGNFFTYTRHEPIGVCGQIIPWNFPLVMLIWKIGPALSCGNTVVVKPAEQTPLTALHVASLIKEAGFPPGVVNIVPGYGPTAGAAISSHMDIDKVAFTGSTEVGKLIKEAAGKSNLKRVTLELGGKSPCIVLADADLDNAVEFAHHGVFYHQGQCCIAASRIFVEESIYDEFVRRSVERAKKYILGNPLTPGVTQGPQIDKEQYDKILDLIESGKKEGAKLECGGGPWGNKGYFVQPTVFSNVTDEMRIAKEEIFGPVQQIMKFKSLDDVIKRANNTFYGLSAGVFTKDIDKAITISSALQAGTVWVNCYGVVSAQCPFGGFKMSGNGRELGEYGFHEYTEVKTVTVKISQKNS
PNC assembly inh = perinucleolar compartment assembly inhibition | activity change (PNC), negative = inhibition, % at 10 µM | 140,000 compounds, 3.1% hits | PC3M PTB-GFP, PNC prevalence imaging, 16 h; active compounds read low;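 active = readout at or below -70, meaning at least 70% loss of cells showing the perinucleolar compartment, a nuclear body marking cancer cells; inconclusive = readout between -30 and a set limit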
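Read-out is percentage of cells bearing a perinucleolar compartment, from automated 20x imaging of fixed, Hoechst-stained PC3M PTB-GFP cells. Cells were seeded 4 h, then exposed 16 h to compound (23 nl of library stock) in duplicate plates.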
Numbers stand for hits; - = inactive; ? = inconclusive; . = no result shown; [ ] = another dose, or the depositor's remark. Rows were chosen to be rich in hits. Some 11% of all compounds tested hit in one or more screens of this group. Unless noted, calls come from the whole dose curve; as a rule, active = well fitted inhibition curve with a large enough effect (not every such curve was filed as active); inconclusive = small, poorly fitted or top-dose-only effect, or another doubt; inactive = no such curve, though single readings can be large or run the other way.

SMILES	HPGD block	ALDH1A1 inh	PNC assembly inh
COc1cccc(CC(NC(C)=O)C(=O)NC2CCN(S(=O)(=O)c3cccc4ccccc34)CC2)c1 (stereo not given)	-	-	?
Cc1cnc(CN(C)Cc2c(C(=O)N3CCc4ccccc4C3)nc3ccc(Cl)cn23)[nH]1	.	17.8µM	.
Cc1nc(SCC(=O)NC(=O)NCc2ccco2)nc(C)c1C	.	-	.
CC1CC[C@@]2(OC1)OC1CC3C4CC[C@H]5CC(O)CC[C@@]5(C)C4CC[C@]3(C)C1C2C (stereo not given in full)	-	-	.
CCOC(=O)N1CCN(S(=O)(=O)c2ccc(OCC(=O)OC)c(C)c2)CC1	-	-	-84
Cc1ccc(C)c(NNC(N)=S)c1	.	13µM	.
CC(Oc1ccc(Cl)cc1)C(=O)NNC(=S)NC(=O)c1ccco1 (stereo not given)	-	?	?
CCOC(=O)c1c(NC(=O)CN2CCN(c3ccc(Cl)cc3)CC2)sc(C)c1C	-	?	-
COc1ccc(NS(=O)(=O)c2cc(Cl)ccc2Cl)cc1S(=O)(=O)N1CCCCC1	.	-	.
O=C(c1ccc([N+](=O)[O-])cc1[N+](=O)[O-])N1CCCC1	.	-	.
CCCCn1nc(C(=O)Oc2ccc3c(C)cc(=O)oc3c2)c2ccccc2c1=O	?	?	-
CCOC(=O)c1sc2ncn(/N=C/c3ccc(O)cc3)c(=O)c2c1C	.	20µM	.
CCn1c(SCC(=O)N/N=C/C=C\c2ccco2)nc2ccccc21	?	10µM	-
NC(=O)C(=O)NN=C1C2CC3CC(C2)CC1C3	.	-	.
CCOc1cc(CNn2nnnc2N)cc(Cl)c1OCC(=O)NC(C)(C)C	-	-	-
Cn1cccc1Cc1nnc(SCC(=O)Nc2ccccc2)n1-c1ccc(F)cc1	-	?	-
COc1ccc(C(=O)NC(=S)N2CCC(C)CC2)cc1	22µM	?	-
N#CC1=C2SCN(c3ccccc3)CN2C(=O)CC1c1c(Cl)cccc1Cl (stereo not given)	7.9µM	3.2µM	-
C#CCOCCOCCOCCNc1nc(N2CCN(C(=O)[C@H](CCCCN)n3cc([C@@H](N)CC(C)C)nn3)CC2)nc(N2CCN(C(=O)[C@H](Cc3ccc(O)cc3)n3cc([C@@H](N)CC(C)C)nn3)CC2)n1	.	-	.
COc1ccc(NC(=O)CC2C(=O)N(C)C(=S)N2Cc2ccco2)cc1 (stereo not given)	-	-	-
COCCn1c(SCC(=O)N2CCc3ccccc3C2)nc2cc(Cl)ccc2c1=O	-	?	-
COc1cccc(OCCCOc2ccc([N+](=O)[O-])cc2Cl)c1	18µM	-	-
Cc1cc(C(F)(F)F)n2nc(-c3cnn(C)c3C(F)(F)F)c(Br)c2n1	.	-	.
CCCCC/C=C\C[C@@H](O)/C=C/C=C\CCC(=O)O	-	-	.
Cc1c(C)c2c(c(C)c1O)CC[C@@](C)(C(=O)O)O2	-	-	.
SMILES	HPGD block	ALDH1A1 inh	PNC assembly inh
CC1CCN(C(=O)C(C)c2ccc([N+](=O)[O-])cc2)CC1 (stereo not given)	.	-	.
O=C(O)CCCSc1nccn1-c1ccccc1	.	-	.
CCCCCCCCNC(=O)c1cccnc1SCC(=O)Nc1ccccc1OC	-	-	-
CCn1c(SCc2nc3ccccc3nc2C)nnc1-c1cccs1	-	-	-
CCCCc1c(O)nc2sc3cc(OC)ccc3n2c1=O	15.8µM	-	-
CC(C)Sc1nc(N2CCOCC2)c2c(c1C#N)CC(C)(C)N(C)C2	-	?	-
O=C(c1ccncc1)N1CCC2(CC1)CCN(c1ccccc1)CC2	-	-	.
Cc1cccc(-n2cc[nH]c2=S)c1	?	?	-
Cc1ccc(N)cc1O	-	-	.
C=C1c2ccccc2O[C@H](C(=O)OCC)[C@@H]1CCC(C)C (tested in a mixture with another compound)	-	32µM	.
COCCn1c(SCc2cc(=O)n3cc(C)ccc3n2)nc2ccccc2c1=O	.	-	.
O=C(OCn1ncc(Cl)c(Cl)c1=O)c1ccc(F)cc1	-	1.12µM	-
Cn1nc(C(=O)Nc2nc3ccccc3[nH]2)ccc1=O	.	-	.
Cc1cnc(NC(=O)CCNC(=O)c2ccc([N+](=O)[O-])cc2)s1	.	-	.
CCOC(=O)c1ccc2nc(Nc3nc4ccc(F)cc4s3)sc2c1	?	?	-107
CCOC(=O)c1c(-c2ccco2)csc1N	-	20µM	-
O=C(COC(=O)c1ccc2c(c1)S(=O)(=O)N=C1CCCCCN12)NCc1cccs1	.	14µM	.
COc1ccc(C(=O)Cn2c(C(=O)/C=C/c3ccccc3)nc3ccccc32)cc1	-	-	-
COc1c(C(=O)NNC(=O)c2ccccc2)csc1Br	.	-	.
CCc1cc2c(=O)c(-c3ccc(F)cc3)c(C)oc2cc1OCC(=O)O	.	35.5µM	.
CCOC(=O)C1CCCN(C(=O)c2ccc3c(c2)OCO3)C1 (stereo not given)	10µM	?	-
Cc1cc(NS(=O)(=O)c2ccc(NC(=S)NC(=O)c3ccccc3)cc2)no1	-	?	?
C/C(=N\N(Cc1ccccc1)c1ccccc1)c1ccncc1	.	-	.
NS(=O)(=O)c1ccc(NC=C2C(=O)OC3(CCCCC3)OC2=O)cc1	35µM	1.9µM	-
COc1ccc(NC(=O)N2CC3(CCN(S(=O)(=O)c4ccccc4)CC3)C2)cc1	-	-	.
SMILES	HPGD block	ALDH1A1 inh	PNC assembly inh
C/C(=N\Nc1ccc(F)cc1F)c1ccc(F)cc1	-	?	-
COC(=O)c1c(NC(=O)CN2CCN(c3ccccc3Cl)CC2)sc(C)c1C	-	3.5µM	-
Cc1ccc2cc(C)c(SCC(=O)NCc3ccco3)nc2c1	.	14.1µM	.
CCOC(=O)c1ccc2[nH]cc(C(C)=O)c(=O)c2c1	?	?	-
CCC(=O)N(CCc1ccc(OC)c(OC)c1)Cc1cc2ccc(C)cc2n2nnnc12	.	-	.
Cn1c(-c2ccc(Br)cc2)cnc1NCc1cccnc1	-	10µM	-
Fc1ccccc1-c1n[nH]c(=S)n1CC1CCCO1 (stereo not given)	.	-	.
Cc1ccc(C(=O)Nc2ccc3c(c2)OCO3)cc1	-	-	-
C=CCn1c(Cc2nc3ccccc3[nH]2)n[nH]c1=S	?	?	-
COc1ccc(C(=O)[C@H](Br)[C@H](Br)C(=O)O)cc1	-	0.28µM	.
O=C(NC(=S)Nc1ccc2c(c1)OCCO2)c1ccc(F)cc1Cl	-	?	-
C=CCOC(=O)/C(=C/c1ccco1)NC(=O)/C=C/c1ccccc1	-	15.8µM	-
O=C(Cc1ccccc1)Nc1ccc(NC(=O)c2cccs2)cc1Cl	.	-	.

Screening results (PubChem)
